# This is a sample that favours compounds with a hit; in the whole collection about 12% have one here.
# LASV entry inh – Lassa virus entry inhibition; Lassa virus pseudotype entry inhibition, cell reporter; Potency, µM (series often up to 37.9 µM), inactives show at the highest dose activity change, negative = inhibition, actives largely listed as inhibitors; actives 1.2% (n = 300,000); calls by dose curve; tested in HEK293 cells; note: potency is the fitted concentration of half-maximal effect; % is set by controls: 0 for no effect and ±100 for the full control effect; nearly all actives have a fitted effect of over 50% in size
# Marburg entry inh – Marburg virus entry inhibition | Marburg virus pseudotyped entry inhibition, cell reporter | Potency, µM (doses to about 37.8 µM), for the others: top-dose activity change, negative = inhibition, hits mostly inhibitors | actives 1.8% (n = 300,000); calls by dose curve; tested in HEK293 cells; note: potency is the fitted concentration of half-maximal effect; % is set by controls: 0 for no effect and ±100 for the full control effect
# Cycloheximide cs – affects cycloheximide protein synthesis inhibition readout, counter-screen. max response, %. AID 2314. cell reporter, cycloheximide protein synthesis inhibition counterscreen. actives 12% (n = 300,000); in the data active = max response mostly above about 13%, no sharp cut-off; inactive = mostly below about 14%; note: read at 38.3 µM for the half of the compounds with a filed dose; 0% is about no effect
# Shiga toxin inh – blocks Shiga toxin action in Vero cells; Vero cells, Shiga toxin protein synthesis inhibition reporter; actives 9.2% (n = 290,000); inhibition, % at 38.7 µM; AID 2315; in the data active = inhibition mostly above about 28%, no sharp cut-off; inactive = mostly below about 43%; note: 0% is about no effect
# * hit, by the source's call; u = inconclusive; x = not tested or not shown; [ ] = remark or other dose.
SMILES,LASV entry inh,Marburg entry inh,Cycloheximide cs,Shiga toxin inh
O=c1cc2oc3cc(O)c(O)cc3c(-c3ccccc3[N+](=O)[O-])c-2cc1O,x,x,-8,-1
OC[C@H]1O[C@H](n2cnc3c(N[C@H]4CCC[C@@H]4O)ncnc32)[C@H](O)[C@@H]1O,9%,2%,x,x
COc1ccc(NC(=O)c2ccc(NC(=O)c3ccncc3)cc2)cc1,4%[46.1 µM],24%[46.1 µM],-1,-11
CN(Cc1ccccc1)C(=O)COC(=O)c1cncc(Br)c1,x,x,14,21
COc1cccc(C2C3=C(N=c4s/c(=C\c5ccc(OCC(=O)O)cc5)c(=O)n42)c2ccccc2CC3)c1 (stereo unspecified),x,x,8,30
COc1ccc2nc(Nc3sc4c(c3C(N)=O)CCCC4)sc2c1,-3%,6%,42*,59*
Cc1ccc(NCCc2ccc(C)nc2)cc1,29%,7%,12,-11
COc1ccc(C(=O)N2CCn3c2nc2ccccc23)cc1,13%,23%[46.1 µM],15,-3
Oc1ccc(C2=NN(c3ccccc3)C(c3ccc(F)cc3)C2)cc1 (stereo unspecified),11µM*,u,9,29
CC(C)CC(=O)Nc1c2c(nn1-c1cccc(Cl)c1)CS(=O)(=O)C2,x,x,-3,-5
CC1=CC[C@@H](COc2ccccc2)O[C@@]2(C1)C(=O)N(Cc1ccc(F)cc1)c1cccc(Br)c12,x,-10%[14.2 µM],x,x
COc1ccc(C(=O)Nc2ccc(OCc3cc(=O)n4ccsc4n3)cc2)cc1OC,u,7%[46.1 µM],x,x
C=CCn1c(-c2cccs2)nc2ccccc21,6%,15%[46.1 µM],16*,23*
COc1cc(/C=N/NC(=O)c2ccc(-n3cccc3)cc2)ccc1O,u,u,-2,2
COC(=O)c1c(C)[nH]c(C(=O)C(C)OC(=O)C2CC2)c1C (stereo unspecified),-6%,u,x,x
COc1ccc(C(=O)Nc2ccc3[nH]ncc3c2)cc1OC,13%,6%,14,38
Cc1sc(NC(=O)c2ccco2)nc1-c1ccc2c(c1)CC(C)N2C(=O)C1CC1 (stereo unspecified),9.2µM*,10µM*,31*,175*
O=C(c1cc2ccccc2oc1=O)N1CCOCC1,4%,14%,39*,73*
CCOC(=O)C1CCN(c2ncnc3c(C)csc23)CC1,u,9%[46.1 µM],48*,67*
CC(C)C(=O)NCC(c1ccc2c(c1)OCO2)N1CCOCC1 (stereo unspecified),x,x,-7,9
O=S(=O)(c1ccc(F)cc1)c1nc(-c2ccco2)oc1Nc1ccccc1,u,11%,50*,114*
COc1ccc(/C=C/c2nnc(NC(C)=O)s2)cc1,-26%,u,35*,72*
COc1ccccc1NC(=S)N(Cc1ccco1)Cc1cc2ccc(C)c(C)c2[nH]c1=O,u,11µM*,-2,-3
C/C(CC(=O)Nc1ccc(Br)cc1)=N\NC(=O)c1cccc(O)c1,x,x,44*,69*
Cc1cccc(-n2ncc3c2CCCC3NC(=O)Cc2c(C)noc2C)c1C (stereo unspecified),x,x,17,18
SMILES,LASV entry inh,Marburg entry inh,Cycloheximide cs,Shiga toxin inh
Cc1ccc(NC(=O)c2ccc(CN3CCc4ccccc4C3)cc2)cc1,u,u,3,16
CN(CC1COc2ccccc2O1)C(=S)Nc1ccccc1F (stereo unspecified),4%,11%,8,25
CCNC(=S)NNC(=O)c1cc(-c2cccc(OCC)c2)nc2ccccc12,-4%,15%,14*,51
NC(=S)N/N=C/c1ccc(-c2cc(Cl)c(Cl)cc2Cl)o1,-14%[46.1 µM],-13%[46.1 µM],-1,-3
Cc1ccc(C(=O)NC(=S)N2CCN(c3ccccc3F)CC2)cc1,u,20%,20,35*
O=C(NC(NC(=S)Nc1cccc(Cl)c1)C(Cl)(Cl)Cl)OCc1ccccc1 (stereo unspecified),u,u,-2,-11
CCOc1ccc(-n2c(SCc3ccccc3)nc3c([nH]c4ccccc43)c2=O)cc1,-3%[46.1 µM],x,x,x
CSc1nc(N)c(C(=O)NC2CCCCC2)s1,x,x,38*,75*
COc1ccc(C(=O)N2CC(c3ccccc3)CC2=O)cc1 (stereo unspecified),-1%,9%,44*,63*
O=C(CCN1C(=O)[C@@H]2Cc3ccccc3CN2C1=O)NCc1ccc(Cl)cc1,-21%[46.1 µM],u,-2,-4
COc1ccc(OCC(=O)Nc2cc(-c3ccccc3F)nn2-c2ccccc2)cc1,-27%[46.1 µM],x,x,x
COc1ccc(OCC(=O)Nc2ccc(O)c(-c3nc4ccccc4s3)c2)cc1,6%[46.1 µM],x,x,x
O=C(C/C=N\OCc1ccc([N+](=O)[O-])cc1)Nc1ccc(F)cc1F,-12%,0%[46.1 µM],-3,-5
O=c1oc2ccccc2cc1-c1cn2cc(Cc3ccc(Br)cc3)sc2n1,-1%[46.1 µM],u,x,x
O=C1NC(=O)C(=Cc2ccc(-c3ccccc3[N+](=O)[O-])o2)C(=O)N1,17%,u,0,4
COc1cc(/C=N/n2c(C3CCCCC3)n[nH]c2=S)ccc1O,x,x,4,-9
O=C1c2ccccc2S(=O)(=O)N1CC1CC(c2ccccc2)=NO1 (stereo unspecified),u,11%,44*,89*
CCCCCCn1c2c(c(=N)c3c1CCC3)CCC2,3.7µM*,8.2µM*,-1,-6
O=C(CSCc1ccccc1)Nc1ccc(F)cc1F,u,19%[46.1 µM],21*,49*
O=S(=O)(Nc1cccc(-c2nc3cccnc3s2)c1)c1cccs1,-13%,2%[46.1 µM],18*,50*
COc1ccc(Cc2nnc(NC(=O)c3ccc(OC)c(OC)c3)s2)cc1,u,u,0,-1
COCCNc1nc(C)c(C(C)=O)s1,x,5%[46.1 µM],-1,-10
Cc1cccc(-c2noc(Cc3ccc(Cl)cc3)n2)c1,14%,u,40*,96
C/C(=C\C(=O)c1ccc(C)cc1)Nc1ccc(N2CCOCC2)cc1,x,1%,1,-5
CCc1ccc(OCCCC(=O)Nc2nccs2)cc1,6%,-10%[46.1 µM],29*,53*
SMILES,LASV entry inh,Marburg entry inh,Cycloheximide cs,Shiga toxin inh
CC(=O)c1csc(Nc2ccccc2Cl)n1,u,9%[46.1 µM],33*,68*
Cc1ccc(N=Nc2c(N)n[nH]c2N)cc1,-6%[46.1 µM],16%[46.1 µM],41*,49*
COc1cccc(NC(=O)c2cc(=O)c3ccccc3o2)c1,x,x,19*,47*
COc1ccc(N2CCN(C(=O)c3cccnc3SCc3cccc(Br)c3)CC2)cc1,13µM*,u,-1,-9
Cc1cc(C)cc(NC(=O)Cn2c(=O)n(-c3cc(C)cc(C)c3)c(=O)c3oc4ccccc4c32)c1,4%[46.1 µM],x,x,x
CC/C(=N/NC(=O)c1ccc(Br)cc1)c1ccc(OCCN2CCOCC2)cc1,7%,u,17,52*
CC1(C)OC(=O)N(c2ccccc2)C12C=Cc1c(ccc3ccccc13)O2 (stereo unspecified),-25%,-2%,8,3
COc1ccccc1NC(=O)c1cc2ccccc2o1,-29%,u,39*,64*
Cc1cc(C)cc(Cn2ncc(Cl)c(Cl)c2=O)c1,u,11µM*,36*,35
CCc1ccc(CCC(=O)Nc2nccs2)o1,23%,17%,34*,60*
Cn1cccc1C(=O)OCC(=O)Nc1ccc2c(c1)OCCO2,7.1µM*,6.3µM*,x,x
CCc1cc(-c2oncc2-c2ccc(OC)cc2)c(O)cc1OC,x,x,-7,-3

# Screens as filed in PubChem BioAssay.
